Source: PubChem BioAssay

Molecular target: Torsin-1A-interacting protein 2 (Homo sapiens) (UniProt Q8NFQ8)
Assay: small molecules binding lysate-expressed LULL1 – cell lysate, human LULL1 lysate, 635/667 nm fluorescence, primary screen (AID 1092);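 further: probe is lysate of COS7 cells overexpressing human LULL1; score merges per-feature 667 nm fluorescence with signal-to-noise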
Settings: small-molecule microarray, hLULL1 lysate binding, 635 nm fluorescence; higher = more signal

Torsin-1A-interacting protein 2 (Homo sapiens), sequence (Q8NFQ8 whole entry, looked up): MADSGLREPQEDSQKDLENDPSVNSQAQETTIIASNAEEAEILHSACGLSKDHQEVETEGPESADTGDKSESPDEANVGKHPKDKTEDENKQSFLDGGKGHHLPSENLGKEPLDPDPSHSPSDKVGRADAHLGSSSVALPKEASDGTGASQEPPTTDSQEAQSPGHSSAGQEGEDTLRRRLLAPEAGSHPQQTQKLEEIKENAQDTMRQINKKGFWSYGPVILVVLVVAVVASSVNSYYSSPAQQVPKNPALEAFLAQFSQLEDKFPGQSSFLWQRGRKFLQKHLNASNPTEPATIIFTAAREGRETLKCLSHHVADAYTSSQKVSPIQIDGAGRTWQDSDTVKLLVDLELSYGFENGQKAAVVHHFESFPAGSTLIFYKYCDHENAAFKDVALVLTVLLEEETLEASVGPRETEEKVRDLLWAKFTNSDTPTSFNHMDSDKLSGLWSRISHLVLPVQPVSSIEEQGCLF

Compound | composite z-score
CCCC1(C(=O)OC)C=C2C(=C(C)C(=O)C2C)CN1 (stereo not given) | 0.941
NCCCCCNC(=O)[C@@H]1C[C@@H]2C(=O)N[C@@H](CCCCN)C(=O)N2[C@@H]1c1ccc(O)cc1 | 3.2
CCCN1C(=O)[C@]2(Cc3ccccc31)N=C(c1ccc(OCCCO)cc1)O[C@@H]2c1ccccc1 | 2.74
CCN(CC)c1ccc(N2CC=CC34O[C@@H]5/C=C\CCCOC(=O)C5[C@H]3C(=O)N(C(C)CO)[C@@H]4C2=O)cc1 (stereo not given in full) | 0.347
NC(=O)[C@H]1[C@@H]2C(=O)O[C@@H](c3ccccc3)[C@@H](c3ccccc3)N2[C@@H](c2ccc(OCCO)cc2)[C@]12C(=O)Nc1ccc(C#CCCO)cc12 | 1.7
CC(C)C(CO)N1C(=O)[C@@H]2[C@H]3C(=O)OCC=C[C@H]3OC23C=CCN(c2ccc(Cl)cc2)C(=O)[C@@H]13 (stereo not given in full) | -0.0004
C=CCNC(=O)[C@@H]1[C@H]2C(=O)O[C@H](c3ccccc3)[C@H](c3ccccc3)N2[C@H](c2ccccc2OCCO)[C@@]12C(=O)Nc1ccc(C#CCC(C(=O)OC)C(=O)OC)cc12 | 1.77
COc1ccc(C#Cc2ccc3c(c2)[C@]2(C(=O)N3)[C@H](C(=O)O)[C@H]3C(=O)O[C@H](c4ccccc4)[C@H](c4ccccc4)N3[C@@H]2c2ccc(O)cc2)cc1 | 1.98
CCCC[C@@H](O)C1=C(COC)C[C@H]2C(=O)N(Cc3ccccc3)C(=O)[C@H]2[C@H]1CO | 0.113
COC(=O)[C@@]1(Cc2ccc(F)cc2)[C@H]2c3cc(C(=O)N4CCCC4)n(Cc4ccc(C)c(F)c4F)c3C[C@H]2CN1C(=O)c1ccccc1 | 0.919
C=CCNC(=O)[C@@H]1[C@H]2C(=O)O[C@H](c3ccccc3)[C@H](c3ccccc3)N2[C@H](c2ccc(O)cc2)[C@@]12C(=O)N(C(=O)OCCOC)c1ccc(C#CC3=CCCCC3)cc12 | 2.25
C#Cc1cc2ccccc2oc1=O | 0.969
COc1cc(NN2C(C(O)c3cc(OC)c(OC)c(OC)c3)C=CC3C(=O)N(C)C(=O)C32)cc(OC)c1OC (stereo not given) | 3.37
CO[C@H]1O[C@H](CO)[C@@H](OC(=O)Nc2ccccc2)[C@H](OC(=O)c2cc3ccccc3[nH]2)[C@H]1OC(=O)c1cc2ccccc2[nH]1 | 0.87
CCOC(=O)C[C@H]1[C@H](OC(=O)Cc2ccc3c(c2)OCO3)[C@@H](NC(=O)c2ccc3ccccc3n2)c2cc(OCCCO)ccc2N1C(=O)c1ccc2ccccc2n1 | 1.03
COc1ccc(C#Cc2ccc3c(c2)[C@]2(C(=O)N3)[C@H](c3ccc(OCCO)cc3)N3[C@H](c4ccccc4)[C@H](c4ccccc4)OC(=O)[C@H]3[C@@H]2C(=O)NC[C@H](O)c2ccccc2)cc1 | 3.08
NCCCCCNC(=O)[C@H]1C[C@H]2C(=O)N3CCC[C@H]3C(=O)N2[C@H]1c1cccc(OCCO)c1 | 3.15
CO[C@H]1O[C@H](CO)[C@@H](OC(=O)Nc2ccc(Br)cc2)[C@@H]2OC(=O)[C@@H](Cc3ccccc3)C/C=C/C[C@H](Cc3ccccc3)C(=O)O[C@@H]12 | 2.01

Compound | composite z-score
CCOC(=O)[C@@H]1CCCCN1C(=O)C(=O)OC | 0.377
O=C(Cc1ccccc1)[C@H]1C2C=CCCC(c3ccccc3)=C2CN1Cc1ccccc1 (stereo not given in full) | -0.862
CCOC(=O)C[C@H]1[C@H](OC(=O)Cc2ccc3c(c2)OCO3)[C@@H](NC(=O)C2CCCCC2)c2cc(OCCCO)ccc2N1C(=O)c1ccccc1 | 0.618
C=C[C@H](C)[C@H](OC(=O)Nc1ccc(SC)cc1)c1ccc(OCCO)cc1 | 1.53
CCCCC(CC)C(O)C1C=CC2C(=O)N(c3ccccc3)C(=O)C2N1Nc1ccccc1F (stereo not given) | 2.64
Cc1ccc(C(C)CC(O)C2C=CC3C(=O)N(c4ccccc4)C(=O)C3N2Nc2ccccc2)o1 (stereo not given) | 3.09
CCOC(=O)C1=C[C@@H](C(C)(C)C)N(S(=O)(=O)c2ccc(C)cc2)[C@H]1c1cccc2ccccc12 | 2.36
CC(C)N1C(=O)C[C@@](C(=O)NC2CC2)(c2ccc([N+](=O)[O-])cc2)[C@H]1c1ccc(CO)cc1 | 3.25
COC(=O)c1c(CC[C@@H](CO)NC(=O)N2CCC[C@H]2Cn2cc(C3(O)CCCCC3)nn2)oc(C(C)=O)c1C(=O)OC | 3.4
NC(=O)NCC#Cc1ccc2c(c1)[C@]1(C(=O)N2)[C@H](c2ccccc2OCCO)N2[C@H](c3ccccc3)[C@H](c3ccccc3)OC(=O)[C@H]2[C@@H]1C(=O)NC[C@H](O)c1ccccc1 | 1.06
CN(C)C(=O)[C@]1(CCC(=O)OC(C)(C)C)N=C(c2ccc(OCCCO)cc2)O[C@@H]1c1ccccc1CN=[N+]=[N-] | 3.81
Cc1ccccc1C(O)C1C=CC2C(=O)NC(=O)C2N1Nc1ccccn1 (stereo not given) | 1.6
COCCOC(=O)N1C(=O)[C@@]2(c3ccccc31)[C@H](C(=O)NC[C@H](O)c1ccccc1)[C@H]1C(=O)O[C@H](c3ccccc3)[C@H](c3ccccc3)N1[C@@H]2c1ccc(O)cc1 | 3.01
CC1CC/C=C\[C@H]2OC34C=CCN(C(C)C)C(=O)[C@H]3N(CCO)C(=O)[C@@H]4C2C(=O)O1 (stereo not given in full) | -0.021
CCOC(=O)C=Cc1cccc(C)c1O | 0.236
CCCCCCCCCCC(O)C1C=CC2C(=O)N(c3ccccc3)C(=O)C2N1Nc1ccc(C#N)cc1 (stereo not given) | 3.36
COCC(=C=CC[C@H](O)c1ccc(CO)o1)CCO | 0.751
